According to PubChem BioAssay (NCATS):
Inconclusive results are not listed. Entries that show only a call come without a potency. Active and inactive are the calls of the source. Calls follow the shape of the dose curve; as a rule, active = well fitted inhibition curve with a large enough effect; inconclusive = small, poorly fitted or top-dose-only effect; inactive = flat fitted curve, though single readings scatter.

Key:
Assay in all cases: qHTS profiling for inhibitors of Plasmodium falciparum proliferation (AID 504749); also: nearly all actives have a fitted effect of over 60% in size
Details in all cases: P. falciparum in erythrocytes, SYBR Green DNA, 72 h; series mostly up to 28.7 µM
CP201 = system: CP201
Method in brief: (§1)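 Three-day growth assay of blood-stage parasites in erythrocytes (0.3% parasitemia, 2.5% hematocrit) at 37 C, 5% CO2, quantified by SYBR Green DNA staining after overnight detergent lysis.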

CP237 = system: CP237
Method in brief: as §1

CP238 = system: CP238
Method in brief: as §1

CP250 = system: CP250
Method in brief: as §1

CP252 = system: CP252
Method in brief: as §1

CP256 = system: CP256
Method in brief: as §1

CP260 = system: CP260
Method in brief: as §1

CP262 = system: CP262
Method in brief: as §1

CP265 = system: CP265
Method in brief: as §1

CP266 = system: CP266
Method in brief: as §1

CP268 = system: CP268
Method in brief: as §1

CP286 = system: CP286
Method in brief: as §1

CP291 = system: CP291
Method in brief: as §1

CP194 = system: CP194
Method in brief: as §1

CP203 = system: CP203
Method in brief: as §1

CP211 = system: CP211
Method in brief: as §1

CP217 = system: CP217
Method in brief: as §1

CP247 = system: CP247
Method in brief: as §1

CP269 = system: CP269
Method in brief: as §1

CP215 = system: CP215
Method in brief: as §1
Potency is read from the fitted curve at half-maximal effect.

Compound | Potency (CP201) | Potency (CP237) | Potency (CP238) | Potency (CP250) | Potency (CP252) | Potency (CP256) | Potency (CP260) | Potency (CP262) | Potency (CP265) | Potency (CP266) | Potency (CP268) | Potency (CP286) | Potency (CP291) | Potency (CP194) | Potency (CP203) | Potency (CP211) | Potency (CP217) | Potency (CP247) | Potency (CP269) | Potency (CP215)
COc1cc(C(=O)NS(=O)(=O)c2ccccc2C)ccc1Cc1cn(C)c2ccc(NC(=O)OC3CCCC3)cc12 | inactive | inactive | inactive | inactive | inactive | inactive | inactive | inactive | inactive | inactive | inactive | inactive | inactive |  |  |  |  |  |  | 
Nc1ccc(S(=O)(=O)Nc2ncccn2)cc1 | inactive | inactive | inactive | inactive | inactive | inactive | inactive | inactive | inactive | inactive | inactive | inactive | inactive | inactive | inactive | inactive | inactive | inactive | inactive | 
CC[C@H]1CN2CCc3cc(OC)c(OC)cc3[C@H]2C[C@@H]1C[C@@H]1NCCc2cc(OC)c(OC)cc21 | 675 nM (active) | 126 nM (active) | 316 nM (active) | 316 nM (active) | 562 nM (active) | 355 nM (active) | 126 nM (active) | 757 nM (active) | 447 nM (active) | 675 nM (active) | 426 nM (active) | 158 nM (active) | 269 nM (active) | 601 nM (active) | 379 nM (active) | 675 nM (active) | 708 nM (active) | 398 nM (active) | 301 nM (active) | 536 nM (active)
CN1c2cc(O)c(N=NC(N)=O)cc2CC1S(=O)(=O)O (centres undefined) | inactive | inactive | inactive | inactive | inactive | inactive | inactive | inactive | inactive | inactive | inactive | inactive | inactive | inactive | inactive | inactive | inactive | inactive | inactive | inactive
CC1(C)O[C@@H]2C[C@@H]3[C@H]4C[C@@H](F)C5=CC(=O)C=C[C@]5(C)[C@@]4(F)[C@@H](O)C[C@]3(C)[C@]2(C(=O)CO)O1 |  | inactive | inactive | inactive | inactive | inactive | inactive | inactive | inactive |  |  | inactive |  | 15100 nM (active) |  |  | inactive | inactive |  | 
COc1c(N2C[C@@H]3CCCN[C@H]3C2)c(F)cc2c(=O)c(C(=O)O)cn(C3CC3)c12 | inactive |  | inactive | inactive | inactive | inactive | inactive | inactive | inactive | inactive |  | inactive | inactive | inactive | inactive | inactive | inactive | inactive | inactive | inactive
CC(C)(C)NC(=O)[C@H]1CN(Cc2cccnc2)CCN1C[C@@H](O)C[C@@H](Cc1ccccc1)C(=O)N[C@H]1c2ccccc2C[C@H]1O | 16900 nM (active) | 8910 nM (active) |  |  | 12600 nM (active) |  |  | inactive |  |  |  |  | 15100 nM (active) | 15100 nM (active) |  |  | 11200 nM (active) | 11200 nM (active) | 13500 nM (active) | 15100 nM (active)
Nc1ccn([C@@H]2O[C@H](CO)[C@H](O)C2(F)F)c(=O)n1 | 2130 nM (active) | 3550 nM (active) | 3980 nM (active) | 5010 nM (active) | 3550 nM (active) | 1580 nM (active) | 3980 nM (active) | 2690 nM (active) | 3980 nM (active) | 4780 nM (active) | 6010 nM (active) | 3980 nM (active) | 4260 nM (active) | 6750 nM (active) | 2690 nM (active) | 2390 nM (active) | 4470 nM (active) | 1410 nM (active) | 4780 nM (active) | 6010 nM (active)
COC(=O)C[C@](O)(CCCC(C)(C)O)C(=O)O[C@@H]1C(OC)=C[C@]23CCCN2CCc2cc4c(cc2[C@H]13)OCO4 | 42.6 nM (active) | 15.8 nM (active) | 28.2 nM (active) | 28.2 nM (active) | 31.6 nM (active) | 31.6 nM (active) | 28.2 nM (active) | 33.8 nM (active) | 31.6 nM (active) |  | 37.9 nM (active) | 28.2 nM (active) | 33.8 nM (active) | 37.9 nM (active) | 33.8 nM (active) | 30.1 nM (active) | 31.6 nM (active) | 17.8 nM (active) | 33.8 nM (active) | 33.8 nM (active)
O=c1[nH]c(=O)n(C2CCCO2)cc1F (centres undefined) | inactive | inactive | inactive | inactive | inactive | inactive | inactive | inactive | inactive | inactive | inactive | inactive | inactive | inactive | inactive | inactive | inactive | inactive | inactive | 
C[C@H]1C[C@@H]2[C@@H]([C@@H](O)C[C@@]3(C)[C@H]2CC[C@]3(O)C(=O)CO)[C@@]2(C)C=CC(=O)C=C12 | inactive | inactive | inactive | inactive | inactive | inactive | inactive | inactive | inactive | inactive | inactive | inactive | inactive | inactive | inactive | inactive | inactive | inactive | inactive | inactive
COC(=O)C1=C(C)NC(C)=C(C(=O)OCCN2CCN(C(c3ccccc3)c3ccccc3)CC2)C1c1cccc([N+](=O)[O-])c1 (centres undefined) | 7570 nM (active) | 3160 nM (active) | 2510 nM (active) | 4470 nM (active) | 2820 nM (active) | 3550 nM (active) | 2510 nM (active) | 4780 nM (active) |  | 6750 nM (active) | 4780 nM (active) | 2510 nM (active) | 4780 nM (active) | 5360 nM (active) | 3790 nM (active) | 3790 nM (active) | 3160 nM (active) | 3980 nM (active) | 4260 nM (active) | 3380 nM (active)
CC=CC1=C(C(=O)O)N2C(=O)[C@H](NC(=O)[C@H](N)c3ccc(O)cc3)[C@@H]2SC1 | inactive | inactive | inactive | inactive | inactive | inactive | inactive | inactive | inactive | inactive | inactive | inactive | inactive | inactive | inactive | inactive | inactive | inactive | inactive | inactive
CCC1=C[C@@H]2CN(C1)Cc1c([nH]c3ccccc13)[C@@](C(=O)OC)(c1cc3c(cc1OC)N(C)[C@@H]1[C@@](O)(C(=O)OC)[C@H](OC(C)=O)[C@]4(CC)C=CCN5CC[C@]31[C@@H]54)C2 | 4780 nM (active) | 3980 nM (active) | 2820 nM (active) | 3980 nM (active) | 2820 nM (active) | 2000 nM (active) | 2820 nM (active) | 3010 nM (active) | 2000 nM (active) | 4260 nM (active) | 3380 nM (active) | 2000 nM (active) | 3010 nM (active) | 3380 nM (active) | 3010 nM (active) | 3380 nM (active) | 2510 nM (active) | 3550 nM (active) | 1900 nM (active) | 2130 nM (active)
Nc1ccn([C@@H]2CS[C@H](CO)O2)c(=O)n1 | inactive | inactive | inactive | inactive | inactive | inactive | inactive | inactive | inactive | inactive | inactive | inactive | inactive | inactive | inactive | inactive | inactive | inactive | inactive | inactive
O=C(O)CO.[NH2-].[NH2-].[Pt+2] | inactive | inactive | inactive | inactive | inactive | inactive | inactive | inactive | inactive | inactive | inactive | inactive | inactive | inactive | inactive | inactive | inactive | inactive | inactive | inactive
